Reference: PubChem BioAssay (Tox21)
Inconclusive results are not listed. The source made the active and inactive calls. Unless noted, calls follow the shape of the dose curve; as a rule, active = well fitted curve in the direction sought with a large enough effect in the repeat runs; inconclusive = weak or mixed curves; inactive = no such curve, though single readings can be large; an effect the other way counts as inactive or inconclusive.

Legend:
[1] = qHTS assay to identify small molecule agonists of the hypoxia (HIF-1) signaling pathway - cell viability counter screen (AID 1224844; calls by dose curve; also: nearly all actives have a fitted effect of over 50% in size; also: potency is read from the fitted curve at half-maximal effect); conditions: HRE-bla ME-180 viability, CellTiter-Glo luminescence, 17 h; series mostly up to 76.8 µM
Summary of the method: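 Tox21 10K compounds were added to HRE-bla ME-180 cells (0.5% dialyzed FBS) and incubated 17 hrs at 37C; ATP-based CellTiter-Glo luminescence then reported cell viability in the same wells.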

[2] = qHTS assay to identify small molecule agonists of H2AX (AID 1224845; active = well fitted activation curve with a large enough effect in the signal ratio in the repeat runs, not every such curve was filed as active; the % refers to the signal ratio); conditions: CHO-K1 phospho-H2AX Ser139 HTRF, 3 h; series mostly up to 154 µM
Summary of the method: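 Wild-type CHO-K1 cells plated overnight, then exposed 3 hr at 37C to compounds at 15 concentrations (0.76% DMSO). Lysed, then HTRF anti-pH2AX(S139)-cryptate/anti-H2AX-d2 detection after 24 hr at room temperature; emissions 665 and 620 nm.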

[3] = qHTS assay to identify small molecule agonists of the hypoxia (HIF-1) signaling pathway (AID 1224846; active = well fitted activation curve with a large enough effect in the signal ratio in the repeat runs, not every such curve was filed as active; the % refers to the signal ratio); conditions: HRE-bla ME-180 cells, beta-lactamase ratio, 17 h; series mostly up to 76.8 µM
Summary of the method: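 Steps: seed ME-180 HRE-bla cells (2,000/well, 0.5% dialyzed FBS); incubate 5 hrs at 37C; pin-transfer compounds or DMSO; incubate 17 hrs; add LiveBLAzer B/G substrate CCF4-AM; measure reporter activation by FRET.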

[4] = qHTS assay to identify small molecule agonists of H2AX - cell viability counter screen (AID 1224847; calls by dose curve; also: nearly all actives have a fitted effect of over 30% in size; also: potency is read from the fitted curve at half-maximal effect); conditions: CHO-K1 viability, CellTiter-Glo luminescence, 3 h; series mostly up to 154 µM
Summary of the method: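 Quantitative HTS viability measurement: CHO-K1 wild-type cells in serum (10% FBS) medium, short 3 hr drug exposure at 37C with 0.76% DMSO, CellTiter-Glo luminescent detection.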

[5] = qHTS assay to identify small molecule antagonists of the estrogen related receptor (ERR) signaling pathway from Tox21 library (AID 1224848); conditions: ERR reporter cell line, luciferase antagonist mode, 18 h; series mostly up to 92.4 µM; also: nearly all actives have a fitted effect of over 50% in size; also: potency is read from the fitted curve at half-maximal effect
Summary of the method: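 Screening used an ERR reporter line supplied by NTP, exposed for 18 h at 37 C to library compounds delivered in DMSO. Signal was luciferase luminescence developed with ONE-Glo at room temperature for 30 min.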

[6] = qHTS assay to identify small molecule agonists of the estrogen related receptor (ERR) signaling pathway from Tox21 library (AID 1224849; calls by dose curve; also: nearly all actives have a fitted effect of over 15% in size); conditions: ERR reporter cell line, ONE-Glo luciferase, 18 h; at 92.4 µM (top of the series) unless noted
Summary of the method: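 Agonist signal is luciferase luminescence from an ERR reporter cell line treated 18 h at 37 C with DMSO-dissolved compounds, read 30 min after ONE-Glo addition at room temperature.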

[7] = qHTS RealTime-Glo MT Cell Viability Assay in HepG2 cells - 24 hour (AID 1224867); conditions: RealTime-Glo luminescence; series mostly up to 76.8 µM; also: nearly all actives have a fitted effect of over 50% in size
Summary of the method: (§1)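 HepG2 cells were seeded at 600 cells/well together with NanoLuc luciferase and a cell-permeant prosubstrate, preincubated 5 h at 37 C/5% CO2, then pin-dosed with compounds in DMSO. Nonlytic luminescence from viable cells was read at each time point.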

[8] = qHTS RealTime-Glo MT Cell Viability Assay in HepG2 cells - 40 hour (AID 1224870); conditions: RealTime-Glo luminescence; series mostly up to 76.8 µM; also: nearly all actives have a fitted effect of over 50% in size
Summary of the method: (§2)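 HepG2 cells mixed with RealTime-Glo MT reagents (NanoLuc plus cell-permeant prosubstrate) were seeded at 600 cells/well, incubated 5 h at 37 C/5% CO2, then pinned with compounds in DMSO; nonlytic luminescence tracked viability during 40 h treatment.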

[9] = A CellTox Green Cytotoxicity Assay to monitor cytotoxicity in HEK293 cells - 40 hour (AID 1224871); conditions: CellTox Green fluorescence; series mostly up to 76.8 µM; also: nearly all actives have a fitted effect of over 45% in size
Summary of the method: (§3)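 Cytotoxicity was tracked continuously in HEK293 cells by a DNA-binding dye excluded from viable cells. Compounds were transferred in DMSO 5 h after seeding; fluorescence was recorded at intervals up to 40 h.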

[10] = qHTS RealTime-Glo MT Cell Viability Assay in HEK293 cells - 16 hour (AID 1224872); conditions: RealTime-Glo luminescence; series mostly up to 76.8 µM; also: nearly all actives have a fitted effect of over 50% in size; also: potency is read from the fitted curve at half-maximal effect
Summary of the method: (§4)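 HEK293 cells were seeded at 600 cells/well together with NanoLuc luciferase and cell-permeant prosubstrate, preincubated 5 h at 37 C/5% CO2, then given compound in DMSO by pintool. Luminescence from viable-cell prosubstrate reduction was read repeatedly over 40 h.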

[11] = qHTS RealTime-Glo MT Cell Viability Assay in HepG2 cells - 8 hour (AID 1224873); conditions: RealTime-Glo luminescence; series mostly up to 76.8 µM; also: nearly all actives have a fitted effect of over 55% in size
Summary of the method: as §2

[12] = A CellTox Green Cytotoxicity Assay to monitor cytotoxicity in HEK293 cells - 24 hour (AID 1224875); conditions: CellTox Green fluorescence; series mostly up to 76.8 µM; also: nearly all actives have a fitted effect of over 45% in size
Summary of the method: as §3

[13] = A CellTox Green Cytotoxicity Assay to monitor cytotoxicity in HepG2 cells - 16 hour (AID 1224876); conditions: CellTox Green fluorescence; series mostly up to 76.8 µM; also: nearly all actives have a fitted effect of over 45% in size
Summary of the method: (§5)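 Real-time, homogeneous cytotoxicity readout: dead-cell DNA staining by CellTox Green in HepG2 monolayers, fluorescence measured at timed intervals up to 40 h of continuous compound exposure.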

[14] = qHTS RealTime-Glo MT Cell Viability Assay in HepG2 cells - 32 hour (AID 1224877); conditions: RealTime-Glo luminescence; series mostly up to 76.8 µM; also: nearly all actives have a fitted effect of over 55% in size
Summary of the method: as §1

[15] = A CellTox Green Cytotoxicity Assay to monitor cytotoxicity in HepG2 cells - 24 hour (AID 1224878); conditions: CellTox Green fluorescence; series mostly up to 76.8 µM; also: nearly all actives have a fitted effect of over 45% in size
Summary of the method: as §5

[16] = A CellTox Green Cytotoxicity Assay to monitor cytotoxicity in HepG2 cells - 40 hour (AID 1224879); conditions: CellTox Green fluorescence; series mostly up to 76.8 µM; also: nearly all actives have a fitted effect of over 40% in size; also: potency is read from the fitted curve at half-maximal effect
Summary of the method: as §5

[17] = qHTS RealTime-Glo MT Cell Viability Assay in HEK293 cells - 0 hour (AID 1224880); conditions: RealTime-Glo luminescence; series mostly up to 76.8 µM
Summary of the method: (§6)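 Nonlytic bioluminescent viability monitoring. HEK293 at 600 cells/well with reagent; 5 h settle; compound transfer by pintool; plates held at 37 C and read at set time points.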

[18] = qHTS RealTime-Glo MT Cell Viability Assay in HEK293 cells - 32 hour (AID 1224868); conditions: RealTime-Glo luminescence; series mostly up to 76.8 µM; also: nearly all actives have a fitted effect of over 50% in size; also: potency is read from the fitted curve at half-maximal effect
Summary of the method: as §4

[19] = qHTS RealTime-Glo MT Cell Viability Assay in HEK293 cells - 40 hour (AID 1224874); conditions: RealTime-Glo luminescence; max response: stronger effect = lower value; also: nearly all actives have a fitted effect of over 50% in size; also: potency is read from the fitted curve at half-maximal effect
Summary of the method: as §6

[20] = A CellTox Green Cytotoxicity Assay to monitor cytotoxicity in HEK293 cells - 0 hour (AID 1224869); conditions: CellTox Green fluorescence; series mostly up to 76.8 µM; also: nearly all actives have a fitted effect of over 50% in size
Summary of the method: as §3
% is scaled to controls: 0 for no effect and ±100 for the full control effect.

O=C(O)c1nc(Cl)c(Cl)c(Cl)c1Cl
inactive: Potency [1] | Potency [2] | Potency [3] | Potency [4] | Potency [5] | activity change, positive = activation [6] 0.56% | Potency [7] | Potency [8] | Potency [9] | Potency [10] | Potency [11] | Potency [12] | Potency [13] | Potency [14] | Potency [15] | Potency [16] | Potency [17]

COC(C)(C)CCO
inactive: Potency [1] | Potency [2] | Potency [3] | Potency [4] | Potency [5] | activity change, positive = activation [6] 3.52% | Potency [7] | Potency [18] | Potency [8] | Potency [9] | Potency [10] | Potency [11] | max response [19] 1.17% | Potency [12] | Potency [14] | Potency [15] | Potency [17]

COc1ccc(-c2nc3ccc(C4=NNC(=O)CC4C)cc3[nH]2)cc1 (stereo not given)
inactive: Potency [1] | Potency [2] | Potency [3] | Potency [4] | Potency [5] | Potency [7] | Potency [20] | Potency [8] | Potency [9] | Potency [11] | Potency [12] | Potency [13] | Potency [15] | Potency [17]
active: Potency [18] 8.49 µM | Potency [10] 9.52 µM | Potency [19] 7.56 µM | Potency [16] 21.3 µM

CCc1c(C(=O)NN2CCCCC2)nn(-c2ccc(Cl)cc2Cl)c1-c1ccc(Br)cc1
active: Potency [1] 21.9 µM | Potency [5] 1.22 µM
inactive: Potency [2] | Potency [3] | Potency [4] | Potency [20] | Potency [9] | Potency [10] | Potency [12] | Potency [13] | Potency [15] | Potency [16] | Potency [17]

ClCCOCCOCCCl
inactive: Potency [1] | Potency [2] | Potency [3] | Potency [4] | Potency [5] | Potency [7] | Potency [18] | Potency [20] | Potency [8] | Potency [9] | Potency [10] | Potency [11] | max response [19] 5.38% | Potency [12] | Potency [14] | Potency [17]

CN1Cc2cc(C(=O)N3CCC(C4CCNCC4)CC3)ccc2NC(CC(=O)O)C1=O (stereo not given)
inactive: Potency [1] | Potency [2] | Potency [3] | Potency [4] | Potency [5] | Potency [7] | Potency [18] | Potency [8] | Potency [9] | Potency [10] | Potency [11] | max response [19] 5.98% | Potency [12] | Potency [13] | Potency [14] | Potency [15] | Potency [16] | Potency [17]

CCCCCCCC/C=C\CCCCCCCC(=O)OCC
inactive: Potency [1] | Potency [2] | Potency [3] | Potency [4] | Potency [5] | activity change, positive = activation [6] -11.5% | Potency [7] | Potency [18] | Potency [20] | Potency [8] | Potency [9] | Potency [10] | Potency [11] | max response [19] 4.58% | Potency [12] | Potency [15] | Potency [16] | Potency [17]

CC(C)OC(=O)C(C)N(C(=O)c1ccccc1)c1ccc(F)c(Cl)c1 (stereo not given)
inactive: Potency [1] | Potency [2] | Potency [3] | activity change, positive = activation [6] -51.7% | Potency [7] | Potency [18] | Potency [20] | Potency [9] | Potency [10] | Potency [11] | max response [19] -29.8% | Potency [12] | Potency [13] | Potency [15] | Potency [17]
active: Potency [4] 56.6 µM | Potency [5] 17.2 µM

COCCCN1CCC(NC(=O)c2cc(Cl)c(N)c3c2OCC3)CC1
inactive: Potency [1] | Potency [2] | Potency [3] | Potency [4] | Potency [5] | activity change, positive = activation [6] 5.44% [at 42.5 µM] | Potency [7] | Potency [18] | Potency [20] | Potency [8] | Potency [9] | Potency [10] | Potency [11] | max response [19] -14% | Potency [12] | Potency [13] | Potency [14] | Potency [15] | Potency [16] | Potency [17]

CCC(Cl)CCC(Cl)C(Cl)CC(Cl)C(Cl)C(Cl)CCl (stereo not given)
inactive: Potency [1] | Potency [2] | Potency [3] | Potency [4] | Potency [5] | activity change, positive = activation [6] 0.0481% | Potency [7] | Potency [18] | Potency [20] | Potency [8] | Potency [9] | Potency [10] | Potency [11] | max response [19] 0.988% | Potency [12] | Potency [13] | Potency [14] | Potency [15] | Potency [17]

CC(=O)[O][Al]
inactive: Potency [1] | Potency [2] | Potency [3] | Potency [4] | Potency [5] | activity change, positive = activation [6] 0.0434% | Potency [7] | Potency [18] | Potency [8] | Potency [9] | Potency [10] | max response [19] 3.87% | Potency [12] | Potency [13] | Potency [14] | Potency [15] | Potency [16] | Potency [17]

CC(COCCO)OCCO (stereo not given)
inactive: Potency [1] | Potency [2] | Potency [3] | Potency [4] | Potency [5] | activity change, positive = activation [6] 0.277% | Potency [7] | Potency [18] | Potency [20] | Potency [8] | Potency [9] | Potency [10] | Potency [11] | max response [19] 4.24% | Potency [12] | Potency [14] | Potency [15] | Potency [16] | Potency [17]

CCCCC(CC)COC(=O)CCCCCCCCC(=O)OCC(CC)CCCC (stereo not given)
inactive: Potency [1] | Potency [2] | Potency [3] | Potency [4] | Potency [5] | activity change, positive = activation [6] 1.57% | Potency [7] | Potency [18] | Potency [20] | Potency [8] | Potency [9] | Potency [10] | Potency [11] | max response [19] 1.51% | Potency [12] | Potency [13] | Potency [14] | Potency [15] | Potency [16] | Potency [17]
